Measurements: PubChem BioAssay (EPA / NIEHS)
Values joined by “and” are separate entries in the source; they are usually repeats but may differ in a detail not shown here. Identical values can stand only once. Inconclusive results are not listed. Where a structure was tested more than once in an assay, its records may differ in their call. Active and inactive are the calls of the source. The calls were made as follows, unless noted: active = hit-call score of the fitted dose curve at least 0.9, where 1 is the maximum; inconclusive = response in the unintended direction; inactive = score below 0.9.

Legend:
[1] = CEETOX_H295R_MTT_cell_viability: Viability Assessment in the CeeTox HT-H295R MTT Assay (AID 2283718; active = hit-call score of the fitted dose curve at least 0.9, where 1 is the maximum; inactive = score below 0.9;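 as to AC50: curve fitted both ways so AC50 may mark viability loss or gain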)
In short: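 Human H295R adrenal cells, prestimulated 48 h with 10 uM forskolin, were exposed 48 h to chemicals in 0.1% DMSO. Viability was measured in the same wells by MTT (0.5 mg/ml, 4 h, 37 C), absorbance 570/650 nm, as percent of controls.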

[2] = target: Luciferin 4-monooxygenase (Photinus pyralis) (UniProt P08659); assay: CCTE_Simmons_QuantiLum_inhib_2: CCTE's Firefly Luciferase Inhibition Assay, Simmons Lab (AID 2283767);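 as to AC50: potency for inhibitors that lower luciferase luminescence relative to DMSO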
In short: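 Recombinant firefly luciferase (5 ng/well, 200 mM potassium phosphate with 1 mg/ml BSA) was exposed to 8 concentrations from 5 nM to 87.5 uM (final, 0.5% DMSO) for 30 min at 37C in the dark. Loss of luminescence versus DMSO was read after injecting D-luciferin/ATP-analogue reagent.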

[3] = test system: zebrafish Estrogen Receptor (ESR2B), gene 317733; assay: ATG_zfER2b_XSP1: Attagene TRANS-FACTORIAL Multi-Species (XSP1) HepG2 Assay for zebrafish Estrogen Receptor (ESR2B) (AID 2283773)
In short: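 HepG2 cells transiently transfected with GAL4-UAS reporter units for chimeric zebrafish ER2b-Gal4, with 3 nM 6-alpha-fluorotestosterone present; reporter mRNA measured 24 h after dosing by RT-PCR and capillary electrophoresis, gain versus DMSO.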

[4] = STM_H9_CystineISnorm_perc: Stemina devTOX quickPredict H9 human embryonic stem cell (hESC)-based Assay for Cystine (CYSS) Metabolite Biomarker, Normalized (AID 2283713; active = hit-call score of the fitted dose curve at least 0.9, where 1 is the maximum; inactive = score below 0.9)
In short: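 Undifferentiated H9 hESCs were exposed to compound for 72h, with medium and compound replaced every 24h. Final-24h conditioned medium was deproteinized and analyzed by UPLC-HRMS. Cystine EIC area was normalized to spiked C13 standard and 0.1% DMSO median.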

[5] = STM_H9_OrnCyssISnorm_ratio: Stemina devTOX quickPredict H9 human embryonic stem cell (hESC)-based Assay for Ornithine (ORN):Cystine (CYSS) Ratio (AID 2283714)
In short: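 Undifferentiated H9 hESCs exposed 72 h, media and compound replaced every 24 h; final 24-h conditioned media deproteinized and analysed by UPLC-HRMS against C13 spike-ins. Value is the internal-standard-normalized ORN/CYSS ratio versus 0.1% DMSO.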

[6] = Tanguay_ZF_120hpf_ActivityScore_legacy: (Legacy) Oregon State University Tanguay Lab 120 Hour Post-fertilization zebrafish Assay Score for Activity (AID 2283742);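 as to AC50: dechorionated Tropical 5D wild-type zebrafish embryos held singly per well; static exposure from 6 hpf until 120 hpf at 28 °C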
In short: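 Dechorionated Tropical 5D embryos, one per well from 6 hpf, statically exposed to 120 hpf at 28 °C in 0.64% DMSO. Mortality and malformations scored binary by brightfield microscopy; activity score combines 18 endpoints, fitted positively versus DMSO.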

[7] = ArunA_CellTiter_hNC: Viability Assessment in the ArunA Biomedical's Oris Neural Crest (hNC) Cell Migration Assay (AID 2283752)
In short: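 Human H9-derived neural crest stem cells were plated at 60,000 per well on Matrigel in growth medium with LIF and bFGF, incubated 16 h at 37C, then exposed to chemical for 72 h. Viability was read with CellTiter Aqueous One as loss of signal versus DMSO.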

[8] = ArunA_Migration_hNP: ArunA Biomedical's Oris Neuroprogenitor (hNP) Cell Migration Assay (AID 2283754)
In short: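 Human H9-derived hNP1 neuroprogenitors on Matrigel with LIF/bFGF, plated around seeding stoppers for 16 h at 37C; stoppers removed at start of 72 h chemical exposure. Calcein-AM staining, fluorescence 494/517 nm in detection zone; loss-of-signal vs DMSO; cytochalasin D control.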

[9] = ArunA_NOG_BranchPointsPerNeurite: ArunA Biomedical's Neurite Outgrowth (NOG) Assay for Branch Points Per Neurite (AID 2283759)
In short: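 Automated image analysis traced neurites (processes >10 um) from valid cell bodies after Hoechst and βIII-tubulin staining. hNN cells from H9 embryonic stem cells, 48 h exposure. Fitted bidirectionally against DMSO.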

[10] = ArunA_CellTiter_hNP: Viability Assessment in the ArunA Biomedical's Oris Neural Crest (hNC) Cell Migration Assay (AID 2283753)
In short: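 H9-derived hNP1 neuroprogenitors, 60,000/well on Matrigel, cultured 16 h, then 72 h chemical exposure in test medium. Cell titer via CellTiter Aqueous One; positive-direction fit vs DMSO.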

[11] = ArunA_NOG_NucleusCount: ArunA Biomedical's Neurite Outgrowth (NOG) Assay for Nucleus Count (AID 2283756)
In short: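 Human H9-derived differentiated neurons were exposed for 48 h right after seeding. Hoechst-stained nuclei gated by size and intensity were counted by automated high-content imaging as viable neurons. Loss of signal vs DMSO.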

[12] = ArunA_NOG_NeuritesPerNeuron: ArunA Biomedical's Neurite Outgrowth (NOG) Assay for Neurites Per Neuron (AID 2283758)
In short: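 Differentiated human H9-derived neurons exposed to chemicals for 48 h from seeding, then stained with Hoechst and βIII-tubulin/DyLight 488. Automated imaging counted neurites (processes >10 um) per valid neuron; loss of signal versus DMSO scored.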

[13] = ArunA_Migration_hNC: ArunA Biomedical's Oris Neural Crest (hNC) Cell Migration Assay (AID 2283755)
In short: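 Human H9-derived neural crest stem cells, 60,000/well on Matrigel, 16 h at 37C, then 72 h chemical exposure after seeding-stopper removal. Migration into detection zone read as calcein-AM fluorescence (ex494/em517), relative to DMSO.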

[14] = ArunA_NOG_NeuriteLength: ArunA Biomedical's Neurite Outgrowth (NOG) Assay for Neurite Length (AID 2283757)
In short: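 Differentiated human H9-derived neurons were exposed for 48 h from seeding, then stained with Hoechst and βIII-tubulin. Automated high-content imaging gave total neurite length per valid neuron, counting processes >10 um. Loss of signal was scored versus DMSO.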

[15] = target: zebrafish Estrogen Receptor (ESR1), esr1 (gene 259252) (UniProt P57717); assay: ATG_zfER1_XSP1: Attagene TRANS-FACTORIAL Multi-Species (XSP1) HepG2 Assay for zebrafish Estrogen Receptor (ESR1) (AID 2283772)
In short: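 Exogenous chimeric receptor-GAL4 activity is measured in transiently transfected human HepG2 liver cells after 24 h compound exposure. Reporter transcripts are detected by RT-PCR and fluorescent capillary electrophoresis, analysed for signal gain relative to DMSO.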

[16] = test system: frog Estrogen Receptor (ESR2), gene 100174814; assay: ATG_frER2_XSP1: Attagene TRANS-FACTORIAL Multi-Species (XSP1) HepG2 Assay for frog Estrogen Receptor (ESR2) (AID 2283774)
In short: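 HepG2 cells transiently transfected with GAL4-UAS reporter units expressing chimeric frog ER-Gal4; 3 nM 6-alpha-fluorotestosterone present. After 24 h dosing, reporter mRNA quantified by RT-PCR and capillary electrophoresis; gain-of-signal fitted relative to DMSO.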

[17] = ACEA_AR_agonist_AUC_viability: ACEA Biosciences xCELLigence Real-Time Cell Analysis on Androgen Receptor Agonism for Viability (AID 2283775)
In short: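 Read-out is area under the impedance curve at 80 h post-dose in 22Rv1 cells, with DMSO as baseline and signal loss taken as reduced viability. Compounds ran in duplicate from 100 uM final.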

[18] = test system: zebrafish Androgen Receptor (AR), gene 100005148; assay: ATG_zfAR_XSP1: Attagene TRANS-FACTORIAL Multi-Species (XSP1) HepG2 Assay for zebrafish Androgen Receptor (AR) (AID 2283771)
In short: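 HepG2 cells were transiently transfected with a zebrafish AR-GAL4 reporter system and partially stimulated with 3 nM 6-alpha-fluorotestosterone. Reporter mRNA was measured after 24 h dosing by RT-PCR with capillary electrophoresis, and gain-of-signal was fitted relative to DMSO.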

Sequence of Luciferin 4-monooxygenase (Photinus pyralis) (P08659 whole entry, looked up): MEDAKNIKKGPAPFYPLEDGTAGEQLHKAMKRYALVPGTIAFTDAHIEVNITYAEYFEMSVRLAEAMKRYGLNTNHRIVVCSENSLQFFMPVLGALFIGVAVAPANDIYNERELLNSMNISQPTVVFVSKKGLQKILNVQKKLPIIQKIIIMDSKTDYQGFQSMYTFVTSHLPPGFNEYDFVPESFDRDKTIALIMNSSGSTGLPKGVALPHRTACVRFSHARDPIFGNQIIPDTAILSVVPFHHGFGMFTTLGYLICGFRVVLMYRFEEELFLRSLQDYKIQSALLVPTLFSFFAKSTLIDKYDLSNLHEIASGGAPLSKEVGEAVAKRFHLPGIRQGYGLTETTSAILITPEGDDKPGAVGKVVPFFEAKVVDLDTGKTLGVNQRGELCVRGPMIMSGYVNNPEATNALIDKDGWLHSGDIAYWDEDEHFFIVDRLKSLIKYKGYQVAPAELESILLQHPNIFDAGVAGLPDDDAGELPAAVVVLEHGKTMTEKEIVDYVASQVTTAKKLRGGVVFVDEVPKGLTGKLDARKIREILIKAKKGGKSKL
Sequence of zebrafish Estrogen Receptor (ESR1), esr1 (gene 259252) (P57717 whole entry, looked up, the tested form may be a part): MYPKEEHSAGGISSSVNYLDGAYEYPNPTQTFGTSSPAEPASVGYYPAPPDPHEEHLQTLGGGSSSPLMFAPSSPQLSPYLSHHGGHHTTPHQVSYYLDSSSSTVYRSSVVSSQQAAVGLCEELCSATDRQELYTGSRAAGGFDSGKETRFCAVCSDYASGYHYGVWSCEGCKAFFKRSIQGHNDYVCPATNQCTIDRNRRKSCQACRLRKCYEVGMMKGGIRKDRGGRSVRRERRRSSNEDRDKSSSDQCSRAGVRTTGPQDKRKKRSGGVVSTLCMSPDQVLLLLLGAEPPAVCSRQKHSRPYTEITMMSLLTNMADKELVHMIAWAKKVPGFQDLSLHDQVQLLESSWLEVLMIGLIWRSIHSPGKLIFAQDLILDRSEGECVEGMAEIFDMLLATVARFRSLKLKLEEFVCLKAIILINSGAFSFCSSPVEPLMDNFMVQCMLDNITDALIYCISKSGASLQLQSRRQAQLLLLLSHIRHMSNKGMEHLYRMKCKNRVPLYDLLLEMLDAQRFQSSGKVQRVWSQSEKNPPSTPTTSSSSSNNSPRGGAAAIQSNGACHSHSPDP

**Q.** Which outcome [1] does the source give for CCCCCCCCC(=O)NCc1ccc(O)c(OC)c1 here?
**A.** inactive

**Q.** What does the source list for COP(=O)(OC)O/C(=C\Cl)c1cc(Cl)c(Cl)cc1Cl?
**A.** outcome [1]: inactive; outcome [2]: inactive; AC50 [3]: 73.9 µM (active)

**Q.** With O=[N+]([O-])c1ccc(O)c([N+](=O)[O-])c1 as the compound, how does the AC50 [4] read?
**A.** 31.1 µM (active)

**Q.** And the outcome [5]?
**A.** inactive

**Q.** And the AC50 [6]?
**A.** 29.6 µM (active)

**Q.** Which results are given for CCC1(c2ccc(N)cc2)CCC(=O)NC1=O (centres undefined)?
**A.** outcome [1]: inactive; outcome [2]: inactive

**Q.** For Cn1sc(Cl)cc1=O, which outcome [1] is on record?
**A.** inactive

**Q.** And the AC50 [6]?
**A.** 39.8 µM (active)

**Q.** Which results are given for CCOP(=S)(OCC)SCSP(=S)(OCC)OCC?
**A.** outcome [1]: inactive; outcome [6]: inactive; outcome [2]: inactive

**Q.** For CC(=O)[O][Hg][c]1ccccc1, which AC50 [4] is on record?
**A.** 0.287 µM (active)

**Q.** What about the AC50 [5] of the same compound?
**A.** 0.311 µM (active)

**Q.** And the AC50 [6]?
**A.** 0.111 µM (active)

**Q.** Which outcome [1] does the source give for Nc1ccc(-c2ccc(N)c(Cl)c2)cc1Cl here?
**A.** inactive

**Q.** With ClCC(Cl)CCl as the compound, how does the outcome [4] read?
**A.** inactive

**Q.** What about the outcome [5] of the same compound?
**A.** inactive

**Q.** And the outcome [6]?
**A.** inactive

**Q.** What about the outcome [7] of the same compound?
**A.** inactive

**Q.** What about the outcome [8] of the same compound?
**A.** inactive

**Q.** What about the outcome [9] of the same compound?
**A.** inactive

**Q.** With ClC1(Cl)C2(Cl)C3(Cl)C4(Cl)C(Cl)(Cl)C5(Cl)C3(Cl)C1(Cl)C5(Cl)C24Cl (centres undefined) as the compound, how does the outcome [4] read?
**A.** inactive

**Q.** And the AC50 [5]?
**A.** 0.346 µM (active)

**Q.** And the outcome [6]?
**A.** inactive

**Q.** And the outcome [10]?
**A.** inactive

**Q.** And the outcome [8]?
**A.** inactive

**Q.** And the outcome [11]?
**A.** inactive

**Q.** What about the outcome [12] of the same compound?
**A.** inactive

**Q.** And the outcome [9]?
**A.** inactive

**Q.** For CCOP(=S)(OCC)SCCS(=O)(=O)CC, which outcome [1] is on record?
**A.** inactive

**Q.** For CC(C)(C)c1cc(O)ccc1O, which outcome [4] is on record?
**A.** inactive

**Q.** And the outcome [5]?
**A.** inactive

**Q.** What about the AC50 [6] of the same compound?
**A.** 16.8 µM (active)

**Q.** And the AC50 [8]?
**A.** 33.7 µM (active)

**Q.** And the AC50 [13]?
**A.** 35.8 µM (active)

**Q.** And the outcome [11]?
**A.** inactive

**Q.** And the outcome [14]?
**A.** inactive

**Q.** What about the outcome [12] of the same compound?
**A.** inactive

**Q.** What about the AC50 [2] of the same compound?
**A.** 79.7 µM (active) and 80.7 µM (active)

**Q.** And the outcome [2]?
**A.** inactive

**Q.** What about the outcome [15] of the same compound?
**A.** inactive

**Q.** And the AC50 [3]?
**A.** 20 µM (active)

**Q.** What about the AC50 [16] of the same compound?
**A.** 22.4 µM (active)

**Q.** With O=C(O)C(Cl)(Cl)Cl as the compound, how does the outcome [4] read?
**A.** inactive

**Q.** What about the outcome [6] of the same compound?
**A.** inactive

**Q.** Which outcome [5] does the source give for CC(C)(c1ccc(OCC2CO2)cc1)c1ccc(OCC2CO2)cc1 (centres undefined) here?
**A.** inactive

**Q.** And the outcome [2]?
**A.** inactive

**Q.** With NNC(=S)NN as the compound, how does the outcome [1] read?
**A.** inactive

**Q.** And the outcome [2]?
**A.** inactive

**Q.** What about the outcome [17] of the same compound?
**A.** inactive

**Q.** Which AC50 [1] does the source give for CC(C)OC(=O)Nc1ccccc1 here?
**A.** 2.64 µM (active)

**Q.** Which outcome [18] does the source give for CC(C)(C)CC(C)(C)c1ccc(O)cc1 here?
**A.** inactive

**Q.** What about the AC50 [3] of the same compound?
**A.** 1.7 µM (active)

**Q.** What about the AC50 [16] of the same compound?
**A.** 2.75 µM (active)

**Q.** Which AC50 [3] does the source give for O=C1C2(Cl)C3(Cl)C4(Cl)C(Cl)(Cl)C5(Cl)C3(Cl)C1(Cl)C5(Cl)C24Cl (centres undefined) here?
**A.** 1.93 µM (active)

**Q.** What about the AC50 [16] of the same compound?
**A.** 2.24 µM (active)
